Measurements: PubChem BioAssay AID624491 (Broad Institute, 2012)
Out of some 1,800 compounds screened, about 1,400 (78%) were called active. Roughly 2% stayed inconclusive and do not appear here.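 The calls were made as follows: active = fitted curve crossing a set activation limit at or below the highest valid dose tested; inconclusive = flat fit at 30 to 70% activation, or poor fit; inactive = the rest, including signal decreases.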 So high a share suggests a set chosen from earlier hits. These entries were drawn from the full list. Measured potencies and affinities stand elsewhere.

experiment: blockers of NLG process in reporter cells – D54 ERlucT cells, luminescence, cherry-picks, dose response (AID 624491); conditions: D54 ERlucT glycosylation luciferase reporter, 24 h, 100% = twice neutral-control luminescence; series mostly up to 19.5 µM; activation (NLG inhibition): at the top concentration;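 also: signal gain reflects blocked N-linked glycosylation of a luciferase reporter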

Activation (NLG inhibition), inactive:
O=C(Nc1ccccc1-c1ccccc1)C1CCCC1 43.1%
CC#CC#Cc1cccc(=O)o1 18.2%
O=C(/C=C/c1ccccc1)c1ccc2c3c(cccc13)CC2 -3.84%
Cc1cc(NC(=O)CSc2nc3ccccc3c(=O)n2C2CCCC2)no1 25.9%
Cc1cc(NC(=O)/C=C/C(=O)N(CC(=O)NC2CCCC2)c2ccc(F)cc2)no1 5.47%
Nc1nc(Nc2ccccc2)sc1C(=O)c1ccccc1 6.8%
COc1ccccc1N1CCN(C(=O)c2ccc(Cl)c(S(=O)(=O)NCc3ccco3)c2)CC1 43%
COc1cc2ccccc2cc1C(=O)N1CCc2ccccc21 32.7%
CCOc1ccc(S(=O)(=O)Nc2cc(OC)ccc2OC)cc1 7.3%
COc1cc(-c2nc3cnccn3c2Nc2ccc(C)cc2)ccc1O 78.2%
COCCCNC(=O)c1cccc2c(-c3ccc(O)c(OC)c3)coc12 45.3%
COc1cc(OC)cc(C(=O)NNC(=O)c2ccc3ccccc3n2)c1 21%
CC(C)[n+]1ccn(C2=C([O-])c3ccccc3C(=O)/C2=N\S(=O)(=O)c2ccccc2)c1 -34.1%
CCC(C)[C@H](NC(=O)N1CC(=O)Nc2ccccc21)C(=O)Nc1ccccc1C (some centres not stated) 25.7%
O=C(CNC(=O)N1CC(=O)Nc2ccccc21)NCCCc1ccccc1 40.4%
CC(C)c1ccc(NC(=O)[C@@H](NC(=O)N2CC(=O)Nc3ccccc32)C(C)C)cc1 55.1%
O=C(Nc1cccc2ncccc12)c1ccc([N+](=O)[O-])o1 -15.3%
O=C(Nc1cccc(-c2nc3ncccc3o2)c1)c1sc2ccccc2c1Cl 0.539%
C(=N\Nc1nc2ccccc2[nH]1)/c1ccc2ncccc2c1 818%
COc1ccc(/C=C/C(=O)c2ccccc2)cc1COc1ccccc1F 34.3%
CC(=O)Nc1cccc(-c2ccnc3c2CC(C)(C(=O)NCc2cccc(Cl)c2)O3)c1 (configuration not stated) 37.3%
CC1(C(=O)NCC2CC2)Cc2c(-c3cccc(C(F)(F)F)c3)ccnc2O1 (configuration not stated) 52.2%
CC1(C(=O)NCC2CCOCC2)Cc2c(-c3cccc(C(F)(F)F)c3)ccnc2O1 (configuration not stated) 63.4%
Cc1nc(C)c(C(=O)N/N=C/c2c[nH]c3ccccc23)s1 48.2%
CCOc1ccc(C(C)=O)cc1COc1cccnc1[N+](=O)[O-] 40%
O=C(Oc1c(Cl)cc(Cl)c2cccnc12)c1ccco1 15.2%
COc1ccccc1NC(=O)c1ccc(-c2ccc(Br)cc2)o1 45.2%
Cc1ccc(OCCNC(=O)c2cccc(S(=O)(=O)NCc3ccccc3)c2)cc1 35%
CCCCn1c(SCC(=O)Nc2cc(C(F)(F)F)cc(C(F)(F)F)c2)nnc1C(CC)N(C)C (configuration not stated) 17.5%
COc1ccc(Oc2ccc(/C=C/C(=O)c3cccc(OC)c3)cc2[N+](=O)[O-])cc1 -4.01%
Cc1cnc2cc(Cl)c(Cl)cc2n1 18.3%
CCOC(=O)C1=C(C)N=C2SC=C(C)N2C1c1ccc(OC)cc1 (configuration not stated) 34%
COc1ccc(CCNC(=O)c2cc(-c3ccco3)on2)cc1OC 97.5%
O=C(C=Cc1cccnc1)c1ccccc1 45.6% [at 5 µM]
O=C(/C=C/c1ccccc1Cl)c1ccc(O)cc1 4.1%
O=C(/C=C/c1cccnc1)c1ccc(F)c(F)c1 -67.7%
CCOC(=O)c1[nH]c(C)c(C(=O)c2ccc(C)cc2)c1C 24.6%
